Data from PubChem BioAssay AID1159580 (chemical genetic matrix, 2015).
Among all 5,500 compounds or so, about 2,000 (36%) were called active. Another 18% or so got no clear call; they are omitted. No stated cut-off is given here; in the data, active means normalized growth mostly below about 0.91 (no sharp cut-off); inconclusive means no clear call, values can overlap the other calls; inactive means mostly above about 0.92. Some of the results follow.

Assay: chemical genetic growth profiling, strain panel (AID 1159580);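 further: tested at 20 µM; growth read once vehicle control cultures reached saturation at 30 °C; 1 = growth at the plate median or of vehicle wells; lower values mean less growth of the strain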
Conditions: S. cerevisiae deletion strains, growth OD
[1] = locus YAL013W, strain DEP1, active compounds read low
[2] = locus YGR078C, strain PAC10, active compounds read low
[3] = locus YJR075W, strain HOC1, active compounds read low
[4] = locus YNL322C, strain KRE1, active compounds read low
[5] = locus YPL055C, strain LGE1, active compounds read low
[6] = locus YPL241C, strain CIN2, active compounds read low
[7] = locus YHR030C, strain SLT2, active compounds read low

Measured: normalized growth

COc1ccc2c(c1)C13CCCCC1C(C2)N(C)CC3 (stereo unspecified)
inactive: [1] 1.02 | locus YAL040C, strain CLN3, active compounds read low 0.995 | locus YCL061C, strain MRC1 (second series), active compounds read low 1 | locus YDR363W, strain ESC2, active compounds read low 0.952 | locus YER002W, strain NOP16, active compounds read low 1 | [2] 0.995 | locus YGR229C, strain SMI1, active compounds read low 0.991 | [3] 0.985 | locus YNL128W, strain TEP1, active compounds read low 1.01 | locus YNL175C, strain NOP13, active compounds read low 1.01 | locus YNL197C, strain WHI3, active compounds read low 1.01 | locus YNL224C, strain SQS1, active compounds read low 1.01 | [4] 1 | locus YOR083W, strain WHI5 (second series), active compounds read low 0.97 | [5] 0.967 | [6] 0.998

CC[C@@H](CO)NC(=O)[C@@H]1C=C2c3cccc4c3c(cn4C)C[C@H]2N(C)C1
inactive: [7] 1 | locus YHR079C, strain IRE1, active compounds read low 0.989 | locus YJL095W, strain BCK1, active compounds read low 0.981 | locus YJR066W, strain TOR1, active compounds read low 0.926 | locus YLR113W, strain HOG1, active compounds read low 1.02 | locus YNL183C, strain NPR1, active compounds read low 0.928 | locus YOR231W, strain MKK1, active compounds read low 1 | locus YPL256C, strain CLN2, active compounds read low 0.973

CCOC(=O)CC(=O)CSc1nnc(N)s1
inactive: [1] 0.998 | locus YBR229C, strain ROT2, active compounds read low 0.988 | locus YCL061C, strain MRC1, active compounds read low 1.04 | locus YDL101C, strain DUN1, active compounds read low 1.04 | locus YDR150W, strain NUM1, active compounds read low 1 | locus YEL061C, strain CIN8, active compounds read low 1 | [2] 1.02 | [7] 1.13 | locus YHR087W, strain rtc3, active compounds read low 0.992 | locus YJR043C, strain POL32, active compounds read low 1.06 | [3] 1.01 | locus YLR039C, strain RIC1, active compounds read low 1 | locus YLR058C, strain SHM2 (second series), active compounds read low 0.999 | locus YLR085C, strain ARP6, active compounds read low 1.04 | locus YLR262C, strain YPT6, active compounds read low 1.01 | locus YML094W, strain GIM5, active compounds read low 1.02 | locus YMR219W, strain ESC1, active compounds read low 1 | locus YMR263W, strain SAP30, active compounds read low 1.02 | locus YMR307W, strain GAS1, active compounds read low 0.985 | locus YNL153C, strain GIM3, active compounds read low 1.05 | locus YNL298W, strain CLA4 (second series), active compounds read low 1.05 | [4] 1.02 | locus YNR030W, strain Alg12, active compounds read low 1.02 | locus YOL006C, strain TOP1, active compounds read low 1.13 | [5] 0.978 | [6] 1.02 | locus YPR135W, strain CTF4, active compounds read low 1.11
